According to the supplement of paper PMC6897291:

Key:
U-2932 [1] = assay: growth inhibition by drug alone (1 - RLU/untreated control) (fraction); higher = stronger inhibition; settings: 177Lu-lilotomab satetraxetan 0 ug/ml
Method in brief: (§1)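 Compound doses on the pre-printed Selleck Cambridge Cancer Compound library plates were 10/100 nM for RIVA cells and 10/1,000 nM for U-2932 cells, seeded at 3,000 cells/well. Before seeding, cells were washed after 18 h with or without a radiolabelled anti-CD37 antibody conjugate (~600 MBq/mg; 0.5 µg/ml RIVA, 1 µg/ml U-2932). Growth inhibition was derived from RealTime-Glo luminescence relative to untreated no-drug control wells. Readings were taken daily starting on day 3, each after 1 h at 37°C, and each well's RLU was divided by the mean of 48 such wells per plate and subtracted from 1.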

RIVA [2] = assay: as above; settings: 177Lu-lilotomab satetraxetan 0 ug/ml
Method in brief: as §1

U-2932 [3] = assay: growth inhibition by drug plus 177Lu-lilotomab satetraxetan (1 - RLU/untreated control) (fraction); higher = stronger inhibition; settings: 177Lu-lilotomab satetraxetan 1 ug/ml
Method in brief: as §1

RIVA [4] = assay: as above; settings: 177Lu-lilotomab satetraxetan 0.5 ug/ml
Method in brief: as §1

| Compound | growth inhibition by drug alone (U-2932 [1]; 10 nM, time (day): 3) | growth inhibition by drug alone (U-2932 [1]; 10 nM, time (day): 4) | growth inhibition by drug alone (U-2932 [1]; 10 nM, time (day): 5) | growth inhibition by drug alone (U-2932 [1]; 10 nM, time (day): 6) | growth inhibition by drug alone (U-2932 [1]; 1000 nM, time (day): 3) | growth inhibition by drug alone (U-2932 [1]; 1000 nM, time (day): 4) | growth inhibition by drug alone (U-2932 [1]; 1000 nM, time (day): 5) | growth inhibition by drug alone (U-2932 [1]; 1000 nM, time (day): 6) | growth inhibition by drug alone (RIVA [2]; 10 nM, time (day): 3) | growth inhibition by drug alone (RIVA [2]; 10 nM, time (day): 4) | growth inhibition by drug alone (RIVA [2]; 10 nM, time (day): 5) | growth inhibition by drug alone (RIVA [2]; 10 nM, time (day): 6) | growth inhibition by drug alone (RIVA [2]; 100 nM, time (day): 3) | growth inhibition by drug alone (RIVA [2]; 100 nM, time (day): 4) | growth inhibition by drug alone (RIVA [2]; 100 nM, time (day): 5) | growth inhibition by drug alone (RIVA [2]; 100 nM, time (day): 6) | growth inhibition by drug plus 177Lu-lilotomab satetraxetan (U-2932 [3]; 10 nM, time (day): 3) | growth inhibition by drug plus 177Lu-lilotomab satetraxetan (U-2932 [3]; 10 nM, time (day): 4) | growth inhibition by drug plus 177Lu-lilotomab satetraxetan (U-2932 [3]; 10 nM, time (day): 5) | growth inhibition by drug plus 177Lu-lilotomab satetraxetan (U-2932 [3]; 10 nM, time (day): 6) | growth inhibition by drug plus 177Lu-lilotomab satetraxetan (U-2932 [3]; 1000 nM, time (day): 3) | growth inhibition by drug plus 177Lu-lilotomab satetraxetan (U-2932 [3]; 1000 nM, time (day): 4) | growth inhibition by drug plus 177Lu-lilotomab satetraxetan (U-2932 [3]; 1000 nM, time (day): 5) | growth inhibition by drug plus 177Lu-lilotomab satetraxetan (U-2932 [3]; 1000 nM, time (day): 6) | growth inhibition by drug plus 177Lu-lilotomab satetraxetan (RIVA [4]; 10 nM, time (day): 3) | growth inhibition by drug plus 177Lu-lilotomab satetraxetan (RIVA [4]; 10 nM, time (day): 4) | growth inhibition by drug plus 177Lu-lilotomab satetraxetan (RIVA [4]; 10 nM, time (day): 5) | growth inhibition by drug plus 177Lu-lilotomab satetraxetan (RIVA [4]; 10 nM, time (day): 6) | growth inhibition by drug plus 177Lu-lilotomab satetraxetan (RIVA [4]; 100 nM, time (day): 3) | growth inhibition by drug plus 177Lu-lilotomab satetraxetan (RIVA [4]; 100 nM, time (day): 4) | growth inhibition by drug plus 177Lu-lilotomab satetraxetan (RIVA [4]; 100 nM, time (day): 5) | growth inhibition by drug plus 177Lu-lilotomab satetraxetan (RIVA [4]; 100 nM, time (day): 6) |
| --- | --- | --- | --- | --- | --- | --- | --- | --- | --- | --- | --- | --- | --- | --- | --- | --- | --- | --- | --- | --- | --- | --- | --- | --- | --- | --- | --- | --- | --- | --- | --- | --- |
| Cc1nn(-c2ccccc2)c(C)c1C=NN1CCN(Cc2ccccc2)CC1 | 0.0133 | 0.025 | 0.0751 | 0.189 | -0.168 | -0.0669 | -0.0956 | -0.16 | -0.144 | -0.164 | -0.201 | -0.467 | -0.163 | -0.151 | -0.201 | -0.307 | -0.0548 | -0.0219 | 0.00875 | 0.104 | -0.251 | -0.05 | -0.0247 | -0.0474 | 0.275 | 0.414 | 0.437 | 0.459 | 0.295 | 0.4 | 0.397 | 0.389 |
| C[S+]([O-])c1ccc(-c2nc(-c3ccc(F)cc3)c(-c3ccncc3)[nH]2)cc1 (stereo not given) | 0.109 | 0.0691 | 0.0651 | 0.00981 | 0.494 | 0.396 | 0.258 | 0.202 | -0.0319 | 0.0179 | -0.0545 | -0.284 | -0.128 | -0.0437 | -0.0833 | -0.227 | 0.103 | 0.123 | 0.206 | 0.225 | 0.441 | 0.358 | 0.325 | 0.374 | 0.668 | 0.678 | 0.684 | 0.677 | 0.322 | 0.441 | 0.432 | 0.451 |
| O=C1NC(=O)/C(=C\c2cccc(C(F)(F)F)c2)S1 | -0.0629 | -0.0752 | -0.145 | -0.158 | -0.0663 | -0.0763 | -0.118 | -0.219 | -0.238 | -0.269 | -0.325 | -0.41 | -0.524 | -0.503 | -0.514 | -0.584 | -0.0851 | -0.0351 | 0.0122 | 0.101 | -0.0652 | -0.0183 | 0.0099 | 0.134 | 0.418 | 0.47 | 0.492 | 0.508 | 0.391 | 0.456 | 0.458 | 0.45 |
| CC(C)(C)c1cnc(CSc2cnc(NC(=O)C3CCNCC3)s2)o1 | -0.112 | -0.121 | -0.0865 | -0.0439 | 0.946 | 0.962 | 0.971 | 0.978 | -0.214 | -0.262 | -0.264 | -0.28 | -0.524 | -0.411 | -0.58 | -0.723 | -0.136 | -0.0562 | 0.00872 | 0.121 | 0.955 | 0.966 | 0.975 | 0.983 | – | – | – | – | – | – | – | – |
| COc1cc(OC2CCN(C)CC2)ccc1Nc1ncc2c(n1)n(C1CCCC1)c(=O)n2C | -0.0462 | -0.0489 | -0.0615 | -0.034 | -0.165 | -0.184 | -0.206 | -0.247 | -0.233 | -0.291 | -0.358 | -0.453 | -0.524 | -0.553 | -0.545 | -0.66 | -0.087 | -0.0366 | 0.0152 | 0.102 | -0.121 | -0.0709 | -0.0115 | 0.128 | 0.539 | 0.578 | 0.601 | 0.587 | 0.355 | 0.432 | 0.453 | 0.479 |
| FC(F)c1nc2ccccc2n1-c1nc(N2CCOCC2)nc(N2CCOCC2)n1 | 0.143 | 0.0834 | 0.0466 | 0.0263 | 0.437 | 0.399 | 0.349 | 0.367 | 0.208 | 0.164 | 0.161 | 0.106 | 0.823 | 0.782 | 0.766 | 0.718 | 0.0955 | 0.119 | 0.149 | 0.22 | 0.282 | 0.348 | 0.331 | 0.393 | 0.45 | 0.529 | 0.568 | 0.572 | 0.763 | 0.779 | 0.782 | 0.761 |
| COc1c(C)c2c(c(O)c1C/C=C(\C)CCC(=O)OCCN1CCOCC1)C(=O)OC2 [Mycophenolate mofetil (CellCept)] | 0.0454 | 0.0504 | -0.00114 | -0.00474 | 0.727 | 0.792 | 0.743 | 0.673 | 0.15 | 0.0186 | -0.0505 | -0.245 | 0.284 | 0.214 | 0.154 | 0.0335 | 0.0524 | 0.064 | 0.0624 | 0.115 | 0.826 | 0.893 | 0.89 | 0.878 | 0.413 | 0.511 | 0.534 | 0.55 | 0.554 | 0.581 | 0.583 | 0.539 |
| CN1C(=O)C(Cc2c[nH]c3ccccc23)NC1=S (stereo not given) [Necrostatin-1] | 0.00216 | -0.00946 | -0.022 | -0.0551 | -0.0606 | -0.0746 | -0.132 | -0.0624 | -0.0747 | -0.159 | -0.218 | -0.441 | -0.34 | -0.362 | -0.408 | -0.562 | -0.059 | -0.0156 | 0.00349 | 0.0946 | -0.0506 | 0.00685 | 0.0586 | 0.224 | – | – | – | – | – | – | – | – |
